# Compound activity (PubChem BioAssay)
# Abeta yeast res: qHTS for compounds that reverse cellular toxicity of Amyloid beta (A-beta) peptide in yeast: Primary Screen; yeast expressing A-beta42, growth rescue, OD600, 48 h; response scale: 0% DMSO, 100% iron-clioquinol control; Potency, µM (series often up to 46.1 µM), actives largely listed as activators; 410,000 compounds, 0.063% hits; note: potency is the fitted concentration of half-maximal effect; nearly all actives have a fitted effect of over 55% in size
#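 Yeast growth medium received pinned compounds, then yeast cells expressing toxic A-beta were added; plates incubated at 30 C for 48 hr. Growth read as absorbance at 600 nm, normalized to DMSO and equimolar FeCl3 plus clioquinol controls.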
# LDHA block: qHTS assay for inhibitors of human lactate dehydrogenase | purified LDHA, NADH/diaphorase-resazurin fluorescence; stronger effect = lower value | activity change, % (values are at about 110 or 230 µM) | L-lactate dehydrogenase A chain (Homo sapiens), P00338 | 480,000 compounds, 0.15% hits; in the data active = activity change below about -30%; inconclusive = mostly about -25% to -30%;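 note: plate controls were DMSO wells for no effect and wells without enzyme for full effect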
#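 Resorufin fluorescence (ex540/em590), read at 0 and 20 min after diaphorase/resazurin addition, reports the NADH left after a 5 min room-temperature reaction of 2 nM human LDH5 with 0.06 mM NADH and 0.2 mM pyruvate.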
# aSyn rescue: qHTS of alpha-syn Inhibitors. Potency, µM (highest dose often 46.1 µM), inactives show at the highest dose growth rescue (activation), most hits filed as activators. 370,000 compounds, 0.14% hits. AID 652106, 2013. Yeast expressing alpha-synuclein, growth rescue, BacTiter-Glo, 24 h; note: potency is the fitted concentration of half-maximal effect; % of control where 0% means no effect; nearly all actives have a fitted effect of over 65% in size
#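 Rescue of yeast growth: cells expressing toxic alpha-synuclein, induced in galactose at OD600 0.02, incubated with compound 24 h at 30 C. ATP luminescence quantified growth; inhibitors of toxicity appear as activators.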
# FUS suppressor: qHTS for Suppressors of FUS Proteinopathy: Primary screen using FUS-linked yeast assay. S. cerevisiae FUS-expressing, growth rescue, OD600, 24 h. Potency, µM (doses to about 76.6 µM), hits mostly activators. 390,000 compounds, 0.24% hits. AID 1347120, 2019;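 note: potency is the fitted concentration of half-maximal effect; plate controls were DMSO vehicle for no effect and reference control for full effect; nearly all actives have a fitted effect of over 55% in size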
#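 S. cerevisiae expressing FUS from galactose induction served as the toxicity model. Growth after 24hr at 30C, read as absorbance at 600 nm, indicates suppression of toxicity; compounds dosed at several concentrations.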
# TDP-43 yeast inh: qHTS of TDP-43 Inhibitors; TDP-43 expressing yeast growth rescue, BacTiter-Glo, 24 h; Potency, µM (top dose mostly 46.1 µM), for the others: top-dose growth rescue (activation), usual class: activators; 410,000 compounds, 1.8% hits; note: potency is the fitted concentration of half-maximal effect; % of control where 0% means no effect; nearly all actives have a fitted effect of over 50% in size
#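 Yeast cells expressing TDP-43 under galactose induction are exposed to compounds for 24 hr at 30 deg C. BacTiter-Glo luminescence measures growth, so protective compounds score as activators.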
# PTHR1 ag: qHTS for PTHR1 Agonists: Primary Screen; Potency, µM (series often up to 115 µM), inactives show top-dose activation, hits mostly activators; HEK293 GP2 PTHR1 cells, GloSensor cAMP luminescence, 1 h; Parathyroid hormone/parathyroid hormone-related peptide receptor (Homo sapiens), Q03431; 410,000 compounds, 0.075% hits; AID 743266, 2014; note: potency is the fitted concentration of half-maximal effect; nearly all actives have a fitted effect of over 55% in size
# Target sequence (Q03431 whole entry, looked up): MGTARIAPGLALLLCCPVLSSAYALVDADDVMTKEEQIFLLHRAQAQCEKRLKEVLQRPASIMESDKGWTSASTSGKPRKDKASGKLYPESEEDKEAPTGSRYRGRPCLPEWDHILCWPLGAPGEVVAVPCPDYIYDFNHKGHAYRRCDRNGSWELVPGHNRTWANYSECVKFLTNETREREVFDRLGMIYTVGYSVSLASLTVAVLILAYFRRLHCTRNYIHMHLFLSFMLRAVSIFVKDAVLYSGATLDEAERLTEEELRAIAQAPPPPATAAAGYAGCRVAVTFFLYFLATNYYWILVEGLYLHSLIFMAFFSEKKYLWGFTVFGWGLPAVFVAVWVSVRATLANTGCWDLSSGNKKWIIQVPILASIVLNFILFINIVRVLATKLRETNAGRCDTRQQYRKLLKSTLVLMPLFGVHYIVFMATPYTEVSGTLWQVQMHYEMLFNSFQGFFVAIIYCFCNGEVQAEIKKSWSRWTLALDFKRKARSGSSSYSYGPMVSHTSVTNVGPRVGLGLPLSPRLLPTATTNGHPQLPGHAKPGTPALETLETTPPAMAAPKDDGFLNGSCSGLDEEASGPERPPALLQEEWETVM
#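 HEK-293-derived GP2 cells expressing PTHR1 and a GloSensor cAMP reporter, 3,000/well, plated overnight, given luciferin plus IBMX (each 0.5 mM as added) for 1 h at 37 °C, then compound for 1 h at 37 °C. Luminescence was read after 15 min at room temperature.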
# The depositor's hits bear a star; i = inactive; ? = inconclusive; . = not tested or not shown; [ ] = dose if it differs, or a comment. Hits are enriched below; roughly 1.9% of the tested compounds scored in any of these assays. Unless noted, calls come from the whole dose curve; as a rule, active = well fitted curve in the direction sought with a large enough effect; inconclusive = small, poorly fitted or top-dose-only effect, or another doubt; inactive = no such curve, though single readings can be large; an effect the other way counts as inactive or inconclusive.
SMILES,Abeta yeast res,LDHA block,aSyn rescue,FUS suppressor,TDP-43 yeast inh,PTHR1 ag
Cc1ccc(S(=O)(=O)NCc2ccccc2C)cc1,i,-7,0%,i,8%,-32%
Cc1ccccc1-c1ccc(CN2C(C(C)C)C(=O)N(Cc3cn(CCC4OCCO4)nn3)CCS2(=O)=O)cc1 (stereo not given),i,1,?,10µM*,?,-19%
CC1(C)Cc2c(C#N)c(N3CCOCC3)nc(-c3ccccc3)c2CO1,i,-4,-3%,i,20%,-2%
C#CCOCCOCCOCCNc1nc(N2CCN(C(=O)CCCCCCCCCCNC(=O)Cn3cc(CCCCCN)nn3)CC2)nc(N2CCN(C(=O)CCCCCCCCCCNC(=O)Cn3cc(C[C@@H](C)O)nn3)CC2)n1,i,0,-3%,?,5%,?
Cc1ccc(-n2c(SCC(=O)c3ccc(O)c(O)c3)nnc2-c2ccccc2)cc1,.,.,.,7.9µM*,.,.
COc1ccccc1NC(=S)NCCc1ccc(Cl)cc1,i,-3,6%,i,16µM*,-9%[57.5 µM]
COc1cc(/C=C(/C#N)c2ccc(C(F)(F)F)cn2)cc(OC)c1,.,-3,.,.,.,.
CN1CCN(CC(=O)Nc2ccccc2Sc2ccccc2)CC1,i,-33*,-2%,i,3%[9.22 µM],-38%
Cc1[nH]c2ccccc2c1/C=N/NC(=O)c1cccc([N+](=O)[O-])c1,i,-18,-2%,i,0%,-62%
O=C(O)CCC(=O)NCCCN1CCOCC1,.,5,.,.,.,.
CC[C@@H](C)C(NC(=O)OC(C)(C)C)c1cn([C@@H](CCCCNC(=O)OC(C)(C)C)C(=O)N2CCN(C(=O)OC(C)(C)C)CC2)nn1 (stereo not given in full),i,-3,3%,i,0%,-14%
O=C(COC(=O)/C=C/c1ccc(Cl)c(Cl)c1)NC1CCCC1,i,-3,-13%[1.84 µM],i,10µM*,i
C/C(=N\Nc1ccccc1Cl)c1ccc(-n2ccnc2)cc1,i,5,0%,i,7.1µM*,i
O=C(COc1ccc(Cl)cc1)NCC(c1cccs1)S(=O)(=O)c1ccc(F)cc1 (stereo not given),i,-2,.,i,?,i
Fc1ccc2[nH]c3c(c2c1)CN(C(=S)NCc1ccccc1)CC3,?,-6,-28%,i,16µM*,-12%
CCCCCCCCOc1ccc(C(=O)O)cc1,i,1,6%,i,15%,-29%
CCCCNC(=S)NCCCC,.,1,.,.,.,.
COc1cccc(NC(=O)CCSc2ccc3ccccc3n2)c1,i,-2,13%,.,13µM*,-15%
CC(C)C(C)NC(=O)CSc1ccc2ccccc2n1 (stereo not given),.,-32*,.,.,.,.
O=C(COc1ccccc1)N(Cc1cccnc1)c1nc2c(F)cccc2s1,i,-1,.,i,18µM*,-3%
O=C(c1ccccc1)n1ccc2ccc(-c3ccc4ccn(C(=O)c5ccccc5)c4c3)cc21,.,.,.,i,.,.
CCOC(=O)c1c(C)oc2ccc(N(C(=O)c3ccncc3)S(=O)(=O)c3ccc(F)cc3C)cc12,i,2,.,?,26%,-42%
C=CCc1cccc(CNc2ccc(Br)cc2)c1O,i,1,17%,i,22µM*,-33%
Cc1ccc(CCNS(=O)(=O)c2ccc(C)cc2)cc1,i,0,.,i,16µM*,-92%
O=C1ON=C(c2ccc([N+](=O)[O-])cc2)/C1=C/c1ccccc1O,i,-43*,-1%,i,?,-89%
SMILES,Abeta yeast res,LDHA block,aSyn rescue,FUS suppressor,TDP-43 yeast inh,PTHR1 ag
Cc1ccc(Sc2cnccc2C#N)cc1,i,-5,-3%,i,13µM*,-7%
COc1cccc(C2C3=C(COC3=O)Nc3c2c(=O)n(C)c(=O)n3C)c1OC (stereo not given),.,-2,.,.,.,.
CC(C)(C)S(=O)CCC(=O)O (stereo not given),.,6,.,.,.,.
NS(=O)(=O)c1ccc(Sc2ccc3c(c2)CCC3)nc1,i,-5,-1%,i,16µM*,-15%
COC(=O)c1ccc2c(c1O)C(=O)c1ccccc1C2=O,i,14,2%,i,7.9µM*,-33%
Cc1nc(CS(=O)(=O)c2ccccc2)cc(Sc2ccc(Cl)cc2Cl)n1,i,0,9%,i,13µM*,-17%
CC(=O)c1c(C)[nH]c2ccccc12,.,10,.,.,.,.
CCc1ccc(C(=O)c2cn(Cc3ccc(F)cc3)c3cc(OC)c(OC)cc3c2=O)cc1,i,0,.,35µM*,?,-64%
CC1(Cc2ccccc2Cl)C(=O)Nc2c(Cl)cccc21 (stereo not given),i,-3,3.5µM*,i,?,-53%
O=c1ccc(/C=C/c2ccccc2)nn1Cc1ccccc1,i,3,9%,i,20µM*,-16%
O=C(C1CCCN(S(=O)(=O)c2cc(Cl)ccc2Cl)C1)N1CCCCCC1 (stereo not given),i,-5,3%,.,11µM*,-39%
CCOC(=O)C1CCN(c2nc(-c3ccc(OC)c(OC)c3)nc3cc(OCC)c(OC)cc23)CC1,.,2,.,.,.,.
Cc1ccc(S(=O)(=O)N2CCN(CC(=O)NC(=O)NC(C)(C)C)CC2)cc1C,.,-2,.,.,.,.
Cc1cc(C)c(C#N)c(SCC(=O)c2cccs2)n1,i,-1,12%,i,2.8µM*,-79%
O=C(NNC(=O)c1csc(-c2cccs2)n1)c1ccc(Cl)cc1,i,-16,17%,i,22µM*,i
COc1ccc(C2Nc3ccccc3C(=O)N2Cc2ccccc2)cc1COc1ccc(NC(C)=O)cc1 (stereo not given),.,5,.,16µM*,.,.
CCc1ccc(CNC(=O)CSc2c3c(nc4ccc(Cl)cc24)CCCC3)cc1,i,-4,.,i,?,-18%
